HT1080 IDH1KD tx: toxicity to HT-1080 IDH1 knockdown cells (counter line). HT-1080 IDH1 knockdown viability, ATP luminescence, 48 h. Potency, µM (doses to about 46.1 µM), for the others: at the top dose activity, negative = toxicity, hits mostly cytotoxic. actives 2% (n = 360,000);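 further: potency means the concentration at half of the fitted maximal effect; 0% = DMSO wells and -100% = cell-free medium wells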
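% activity derives from luminescence (CellTiter-Glo), normalised to DMSO and no-cell wells. HT-1080-IDH1KD cells, 750/well, had 48 h compound exposure at 37 °C.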
DT40 TDP1 CPT: growth inhibition of DT40 Tdp1-/-;hTDP1 cells with camptothecin (screen for TDP1 inhibitors); chicken DT40 Tdp1-/-;hTDP1 cells + 20 nM CPT, ATP luminescence, 48 h; Potency, µM (highest dose often 46.2 µM), inactives show at the highest dose activity change, negative = growth inhibition, most hits filed as inhibitors; actives 12% (n = 420,000); further: potency means the concentration at half of the fitted maximal effect; nearly all actives have a fitted effect of over 55% in size
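Chicken DT40 Tdp1-/- cells complemented with human TDP1, 400 cells/well, exposed to compounds plus 20 nM camptothecin for at least 48 h at 37 C; viability read as ATP content by CellTiter-Glo luminescence.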
DT40 TDP1 no CPT: qHTS for Inhibitors of human tyrosyl-DNA phosphodiesterase 1 (TDP1): qHTS in cells in absence of CPT | DT40 Tdp1-/- hTDP1 cells, no CPT, ATP luminescence, 48 h | actives 15% (n = 420,000) | Potency, µM (top dose mostly 46.2 µM), for inactives: at the top dose activity change, negative = growth inhibition, most hits filed as inhibitors; further: potency means the concentration at half of the fitted maximal effect; nearly all actives have a fitted effect of over 55% in size
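A cellular qHTS used chicken DT40 cells lacking endogenous Tdp1 but carrying stably transfected human TDP1. Compounds were applied without camptothecin, and cell growth kinetics were judged by ATP-dependent luminescence after ≥48 hr.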
ALOX12 inh: inhibitors of human 12S-lipoxygenase ALOX12; P18054; purified 12hLO, xylenol orange hydroperoxide absorbance; Potency, µM (series often up to 108 µM), for the others: top-dose activity change, negative = inhibition, usual class: inhibitors; actives 1.1% (n = 580,000); further: potency means the concentration at half of the fitted maximal effect
Target sequence (P18054 whole entry, looked up): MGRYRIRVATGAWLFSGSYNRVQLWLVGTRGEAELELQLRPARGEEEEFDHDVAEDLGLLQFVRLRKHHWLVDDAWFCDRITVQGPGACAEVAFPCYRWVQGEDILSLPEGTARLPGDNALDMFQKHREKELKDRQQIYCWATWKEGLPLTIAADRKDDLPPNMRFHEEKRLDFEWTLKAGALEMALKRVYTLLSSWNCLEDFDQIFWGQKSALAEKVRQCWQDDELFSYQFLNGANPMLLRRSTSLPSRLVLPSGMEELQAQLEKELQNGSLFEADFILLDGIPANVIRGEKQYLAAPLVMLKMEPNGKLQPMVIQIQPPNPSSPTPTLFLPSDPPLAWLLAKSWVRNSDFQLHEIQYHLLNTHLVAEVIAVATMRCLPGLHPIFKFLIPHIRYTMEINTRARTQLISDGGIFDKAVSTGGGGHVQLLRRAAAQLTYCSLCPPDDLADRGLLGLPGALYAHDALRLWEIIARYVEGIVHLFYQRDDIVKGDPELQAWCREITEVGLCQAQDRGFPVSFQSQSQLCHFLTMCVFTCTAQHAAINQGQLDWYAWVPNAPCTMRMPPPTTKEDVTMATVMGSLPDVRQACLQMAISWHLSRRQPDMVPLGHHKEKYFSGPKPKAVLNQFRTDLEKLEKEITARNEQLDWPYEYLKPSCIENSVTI
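Purified human 12hLO at 150 nM in 25 mM Hepes, 0.01% Triton X-100, pH 7.0, preincubated 15 min at room temperature with compound. Reaction started with 40 uM arachidonic acid, 30 min at room temperature. Hydroperoxide measured by Fe-xylenol orange, 573/405 nm absorbance ratio.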
IL1B secr inh: inhibitors of inflammasome signaling (IL-1 beta secretion); THP-1 LPS/ATP IL-1B secretion, AlphaLISA, 16 h; hits give low values; activity change, % at 57.5 µM; actives 4.7% (n = 360,000); AID 743279; in the data active means activity change below about -50%; inconclusive means mostly about -30% to -49%
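THP-1 cells pretreated 1 hr with compounds (up to 57.5 uM final), then stimulated with LPS (250 ng/mL final) plus ATP (1.25 mM final); secreted IL-1B measured by AlphaLISA after 16 hr, decreased signal indicating inhibition.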
HT1080-NT tox: kills 2HG-producing HT-1080-NT fibrosarcoma cells. HT-1080-NT fibrosarcoma viability, CellTiter-Glo ATP luminescence, 48 h. actives 1.6% (n = 360,000). Potency, µM (series often up to 46.1 µM), for the others: at the top dose activity, negative = less viability, usual class: cytotoxic;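 further: NT is the 2HG producing partner of a matched IDH1 knockdown line; potency means the concentration at half of the fitted maximal effect; 0% = DMSO-treated cells and -100% = media-only wells without cells; nearly all actives have a fitted effect of over 55% in size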
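HT-1080-NT; 750 cells/well; 5% FBS RPMI; 48 h compound, 37 degrees C; CellTiter-Glo luminescence; curve fitting and curve-class assignment.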
* marks the source's active call; other numbers are inactive results; i = inactive; ? = inconclusive; . = no result given; [ ] = dose if it differs, or a comment. This is one part of a sample in which hits are shown more often than they occur. Unless noted, the call rests on the fitted dose curve; in most records, active means well fitted curve in the direction sought with a large enough effect; inconclusive means small, poorly fitted or top-dose-only effect, or another doubt; inactive means no such curve, though single readings can be large; an effect the other way counts as inactive or inconclusive. Unless noted, on the % scale 0 is the no-effect control and ±100 the full control effect.

SMILES | HT1080 IDH1KD tx | DT40 TDP1 CPT | DT40 TDP1 no CPT | ALOX12 inh | IL1B secr inh | HT1080-NT tox
COc1ccc(NC(=O)CSc2nc(-c3cccs3)cc(C(F)(F)F)n2)c(OC)c1 | . | 16µM* | 21µM* | -9% | . | .
COc1cccc(OC)c1NC(=O)Cc1nn(C)c(=O)c2ccccc12 | 0% | ? | ? | 1% | 27 | 1%
O=C(CCSCc1ccccc1)N1C[C@@H](CN2CCOCC2)[C@@H](CO)C1 | . | . | . | 0% | . | .
COc1ccc(C(CCN2CCOCC2)c2c(O)cc(OC)cc2OC)cc1 (configuration not stated) | 3% | ? | ? | 0% | -5 | -1%
COc1ccc(CN([C@H](CO)CC(C)C)S(=O)(=O)N(Cc2ccccc2)[C@H](CO)CC(C)C)cc1 | 6.5µM* | ? | 23µM* | 1% | -88* | 16µM*
CCN(C(=O)c1cc2cc3ccc(C)cc3nc2o1)c1ccc(OC)cc1 | 3% | -15% | ? | ? | -52* | ?
O=C1CC(c2ccccc2)N(C(=O)C2CC2)CCCN(C(=O)CCc2c[nH]c3ccccc23)CCN1 (configuration not stated) | . | . | . | 49% | . | .
COc1ccc(NC2=Nc3cccc4cccc2c34)cc1OC | -1% | 23µM* | 26µM* | ? | ? | -31%
O=C(NC1C[C@H]2CC[C@@H](C1)N2C(=O)c1ccc2c(c1)OCO2)c1ccncc1 (some centres not stated) | . | . | . | 28% | . | .
Cc1cc(NC(=O)CN(C)CC(=O)Nc2ccc(Cl)cc2)no1 | -14% | ? | ? | ? | 19 | -4%
COC(=O)[C@@]12C[C@@H](CC(=O)NCC3CCCCC3)C(=O)N(Cc3ccccc3)C1=CCC(C)(C)C2 | -12% | ? | ? | -25% | ? | -27%
CC(=O)c1c(C)oc2ccc(N(C(=O)c3ccncc3)S(=O)(=O)c3ccccc3)cc12 | -13% | -26% | ? | -8% | 2 | -4%
O=C(CCSc1nc(-c2ccco2)cc(C(F)(F)F)n1)N1CCCc2ccccc21 | -3% | ? | 16µM* | ? | 29 | -18%
CCc1nnc(NC(=O)c2nc(S(=O)(=O)Cc3ccccc3)ncc2Cl)s1 | 7.3µM* | 18µM* | 18µM* | -6% | -100* | 12µM*
Cc1cc(OCC(=O)Nc2ccccc2N2CCN(S(C)(=O)=O)CC2)cc(C)c1Cl | . | . | . | 2% | . | .
Cc1ccc(NC(=O)CN2C(=O)NC3(CCc4ccccc43)C2=O)cc1Cl (configuration not stated) | -4%[9.24 µM] | -25% | 26µM* | 0% | 1 | -26%
COc1ccc(-n2nc([N+](=O)[O-])c(=NCCC3=CCCCC3)n2O)cc1 | -12% | 21µM* | ? | 7% | -55* | -14%
Cc1ccc(C(=O)Nc2ccccc2-c2ccccc2)cc1S(=O)(=O)Nc1cccc(C)c1C | ? | ? | 21µM* | -5% | ? | ?
Cc1oc2cc(OCC(=O)N[C@@H](CC(C)C)C(=O)O)ccc2c(=O)c1-c1ccc(Cl)cc1 | . | . | . | 21% | . | .
COc1ccc(-c2noc(CN(C(=O)C(C)Oc3ccc(C)cc3)C(C)C)n2)cc1 (configuration not stated) | . | 16µM* | 15µM* | -2% | . | .
Cc1ccc(-n2sc3ccccc3c2=O)cc1S(=O)(=O)N1CCCCC1 | ? | 2.3µM* | 2.9µM* | 0.089µM* | -106* | ?
O=c1[nH]c2ccccc2n2c(C(F)(F)F)nnc12 | 6% | -4% | -3% | 1% | 20 | 5%
CCOC(=O)c1cc(C(=O)OCC)c2cccc(C)n2c1=O | 2% | 7.3µM* | 13µM* | 0% | -4 | 12%
CCCCC(=O)N/N=C(/C)c1ccc(NC(=O)c2ccc(Cl)cc2)cc1 | . | . | . | -53% | . | .
Cc1cc(N2CCN(C(=O)c3ccoc3)CC2)n2nc(-c3ccccc3)cc2n1 | -2% | ? | 18µM* | 0% | -10 | -5%
SMILES | HT1080 IDH1KD tx | DT40 TDP1 CPT | DT40 TDP1 no CPT | ALOX12 inh | IL1B secr inh | HT1080-NT tox
Cc1ccc(-c2cnc(C3CC3)o2)cc1S(=O)(=O)Nc1ccccc1 | ? | 4.6µM* | 4.6µM* | . | 29 | -26%
Clc1ccc(-c2noc(-c3ccccc3)n2)cc1 | . | . | . | 7% | . | .
CC(C)(C)C(=O)N1N=C(c2ccc3c(c2)OCO3)CC1c1ccc2nccnc2c1 (configuration not stated) | . | . | . | -17% | . | .
CCc1ccc(C(=O)N2CCC(N3C(=O)CCC3C(N)=O)CC2)cc1 (configuration not stated) | . | . | . | 35% | . | .
Cc1c(C)n(C)c2ccc(C(=O)NCCc3ccco3)cc12 | 1% | ? | 16µM* | ? | ? | 0%
Cn1c(=O)c2c(nc(NCCc3ccccc3)n2Cc2ccc(F)cc2)n(C)c1=O | -25% | 3.7µM* | 5.2µM* | -8%[57.4 µM] | -5 | -15%
CCOc1ccc(S(=O)(=O)N(C(C)=O)c2ccc3oc(C)c(C(=O)OC)c3c2)cc1 | . | 1.3µM* | 0.58µM* | -23% | . | .
COc1ccc(C(=O)c2c3ccc(C(F)(F)F)cc3[n+]([O-])n2CCCC(N)=O)cc1 | -2% | 1% | -16% | -26% | -2 | -2%
CCOc1ccc2oc(=O)cc(CN3CCN(CC(=O)Nc4ccc(F)cc4C)CC3)c2c1 | . | . | . | 59% | . | .
c1cnc2c(c1)nc1n2[C@@H](CNC2CCCCC2)COC1 | . | . | . | 26%[176 µM] | . | .
Cc1cccc(NS(=O)(=O)c2ccc3[nH]c(=O)oc3c2)c1C | -8% | -25% | -25% | ? | 21 | -4%
Cc1cccc(NC(=O)c2ccc([N+](=O)[O-])s2)n1 | ? | 8.2µM* | 5.8µM* | -20% | 12 | ?
Nc1c(NCCN2CCCCC2)c2ccccc2oc1=O | -1% | 15µM* | 16µM* | i | 11 | -9%
C=C(C)CSc1nc2sc3c(c2c(=O)n1-c1ccccc1)CCN(C)C3 | ? | ? | 29µM* | ? | -24 | 4%
NC(c1ccccc1)c1csc(Nc2cc(Oc3ccccc3)ncn2)n1 (configuration not stated) | ? | 18µM* | 16µM* | 35µM* | -77* | ?
CCCCNc1c(-c2cccc(-c3cc(C(C)=O)cs3)c2)nc2ccc(C)cn12 | ? | 16µM* | 13µM* | 1% | -103* | 21µM*
O=C(CCn1nc(-c2ccccc2)c2ccccc2c1=O)N1CCN(c2ccccc2)CC1 | -13% | 16µM* | 23µM* | 0% | ? | -22%

High-throughput results deposited in PubChem by National Center for Advancing Translational Sciences (NCATS).
